Compounds with a hit are over-represented: about 3.5% of the library has one in this group of screens.
mHTT-CaM PPI inh = mutant huntingtin-calmodulin interaction inhibitors – biochemical, AlphaScreen, primary screen | inhibition, % at 15 µM | 190,000 compounds, 3.6% hits | AlphaScreen His-mHTT/GST-CaM binding, luminescence | P42858
Pf apPOL inh = Pf-apPOL inhibitors, biochemical, fluorescence; Plasmodium falciparum apicoplast DNA polymerase (apPOL); AID 1794808, 2022; inhibition, % at 10 µM; 210,000 compounds, 0.25% hits; Recombinant Pf-apPOL, molecular beacon fluorescence, 1.5 h
Hits are given with their value. No stated cut-off is given here; in the data, active means inhibition above about 50%; inactive means the rest.

O=C(c1cc2cc(Cl)ccc2[nH]1)N1CCC(c2noc(-c3ccccc3)n2)CC1 was read as mHTT-CaM PPI inh 83.4 and Pf apPOL inh inactive.
COc1cc(C2CC(=O)Nc3n[nH]c(C)c32)ccc1OCc1cccc(Cl)c1 (stereo unspecified) was read as mHTT-CaM PPI inh 56 and Pf apPOL inh inactive.
O=C(Nc1ccc2oc(-c3ccccc3Cl)nc2c1)c1cncc(Br)c1 was read as mHTT-CaM PPI inh inactive and Pf apPOL inh inactive.
CCOC(=O)c1ccc(NC(=S)N2CCN(C(=S)Nc3ccc(C(=O)OCC)cc3)CC2)cc1 was read as Pf apPOL inh inactive.
`CC1=NN(c2nc3ccccc3s2)C(=O)C1` gave mHTT-CaM PPI inh 93.7 and Pf apPOL inh inactive.
Screening COc1ccc(NC(=O)N2CC3CCCN3c3ccccc32)cc1 (stereo unspecified) returned mHTT-CaM PPI inh 62.3 and Pf apPOL inh inactive.
`COc1ccccc1C(NC(=O)C(C)C)c1cc(Cl)c2cccnc2c1O` (stereo unspecified) gave mHTT-CaM PPI inh inactive and Pf apPOL inh inactive.
`O=C(O)C1CCN(C2CC(=O)N(c3ccc(Cl)cc3)C2=O)CC1` (stereo unspecified) gave mHTT-CaM PPI inh inactive and Pf apPOL inh inactive.
CCC1=NN(C(=O)c2ccc(Cl)cc2)C(O)(C(F)(F)F)C1 (stereo unspecified) was read as mHTT-CaM PPI inh inactive and Pf apPOL inh 94.
Screening CCOC(=O)NN=C(C)c1cccc(NC(C)=O)c1 returned Pf apPOL inh inactive.
`CCN1c2ccc(C)cc2C(=O)NC12CCN(C(=O)c1ccc(Cl)cc1)CC2` gave mHTT-CaM PPI inh inactive and Pf apPOL inh inactive.
`COc1cccc(CC(=O)Nc2nnc(C3CC(=O)N(c4ccccc4)C3)o2)c1` (stereo unspecified) gave mHTT-CaM PPI inh 86.5 and Pf apPOL inh inactive.
Screening Cc1ccc(C2=NN(C(=O)CN(C)C(=O)C(C)C)C(c3ccc(F)cc3)C2)cc1C (stereo unspecified) returned mHTT-CaM PPI inh 98.5 and Pf apPOL inh inactive.
Screening CCCN1CCN(c2ncc3c(n2)CCN(Cc2cc(Br)cs2)C3)CC1 returned mHTT-CaM PPI inh inactive and Pf apPOL inh inactive.
COc1ccc(OC)c(S(=O)(=O)NCCC2CCN(C(=O)c3ccccc3)CC2)c1 was read as mHTT-CaM PPI inh 63.5 and Pf apPOL inh inactive.
Screening COc1cccc(Oc2c(C(F)(F)F)oc3c(CN(C)C)c(O)ccc3c2=O)c1 returned mHTT-CaM PPI inh inactive and Pf apPOL inh inactive.
Screening O=C1C(Nc2cccc(C(F)(F)F)c2)=C(n2nnc3ccccc32)C(=O)c2ccccc21 returned mHTT-CaM PPI inh inactive and Pf apPOL inh inactive.
NNC(=O)c1ccc2[nH]c3c(c2c1)CCCC3 was read as mHTT-CaM PPI inh inactive and Pf apPOL inh inactive.
CCOc1cccc(=NCc2ccccc2)c2c(C)[nH]c(C)c12 was read as mHTT-CaM PPI inh 76 and Pf apPOL inh inactive.
COCC(=O)NC(c1ccccc1)c1cc(Cl)c2cccnc2c1O (stereo unspecified) was read as mHTT-CaM PPI inh 100 and Pf apPOL inh inactive.
Screening Cc1ccc(CN2CCCn3nc(C(=O)NCc4ccc5c(c4)OCO5)cc3C2=O)cc1 returned mHTT-CaM PPI inh inactive and Pf apPOL inh inactive.
Screening Cc1csc(SCc2cc(=O)c(OC(=O)c3cccc([N+](=O)[O-])c3)co2)n1 returned mHTT-CaM PPI inh inactive and Pf apPOL inh inactive.
Screening Cn1c(C(=O)NCc2ccccc2Cl)cc2ccncc21 returned mHTT-CaM PPI inh inactive and Pf apPOL inh inactive.
For O=C1CC(c2ccc3c(c2)OCO3)Sc2nc(-c3ccccc3)nn21 (stereo unspecified) the results were mHTT-CaM PPI inh inactive and Pf apPOL inh inactive.
For CC12CC(NC(=O)N1CCc1ccccc1)c1ccccc1O2 (stereo unspecified) the results were mHTT-CaM PPI inh inactive and Pf apPOL inh inactive.
For O=C(CC(=O)c1ccc([N+](=O)[O-])cc1)Nc1ccc2c(c1)OCO2 the results were mHTT-CaM PPI inh 51 and Pf apPOL inh inactive.
`COc1ccc(/C=C2/SC(N3CCN(CCO)CC3)=NC2=O)c(OC)c1` gave mHTT-CaM PPI inh inactive and Pf apPOL inh inactive.
For O=C(NCc1ccco1)Nc1ccc2nc(-c3ccco3)c(-c3ccco3)nc2c1 the results were mHTT-CaM PPI inh 95.6 and Pf apPOL inh inactive.
`COc1ccc(N=c2scc(-c3ccc(OC)cc3)n2CCN2CCOCC2)cc1` gave mHTT-CaM PPI inh inactive and Pf apPOL inh inactive.
O=C(Nc1ccccc1C(F)(F)F)N1CCC2(CC1)Nc1ccccc1-n1cccc12 was read as mHTT-CaM PPI inh inactive and Pf apPOL inh inactive.
Screening O=C(Nc1cnc2ccccc2c1)C12CC3CC(CC(C3)C1)C2 returned mHTT-CaM PPI inh inactive and Pf apPOL inh inactive.
OCC1(CO)CSC(Nc2ccc(F)cc2)=N1 was read as Pf apPOL inh inactive.
Screening Cn1cc2c3c(cccc31)CN(C(=O)c1ccccc1F)CC2 returned mHTT-CaM PPI inh inactive and Pf apPOL inh inactive.
Cc1cc2[nH]c(C(=O)Nc3cccc(F)c3C)c(CN3CCOCC3)c2s1 was read as mHTT-CaM PPI inh inactive and Pf apPOL inh inactive.
Screening COc1ccccc1N/C(C)=C/C(=O)c1ccccc1 returned mHTT-CaM PPI inh inactive and Pf apPOL inh inactive.
COC(=O)c1ccccc1NC(=O)c1nc(-c2cccc(F)c2)n2c1CCCCC2 was read as mHTT-CaM PPI inh inactive and Pf apPOL inh inactive.
Screening CN1CCN(C(=O)CN2C(=O)/C(=C/c3ccc(C(F)(F)F)cc3)Sc3ccccc32)CC1 returned mHTT-CaM PPI inh 51.0 and Pf apPOL inh inactive.
Screening Cc1ccc(C(=O)N2CCC(c3nc(-c4ccncc4)n[nH]3)CC2)s1 returned mHTT-CaM PPI inh inactive and Pf apPOL inh inactive.
O=[N+]([O-])c1ccc(C2Nc3cc(Cl)cc(Cl)c3C3C=CCC32)cc1 (stereo unspecified) was read as mHTT-CaM PPI inh 60 and Pf apPOL inh inactive.
Screening N#C/C(=C\c1ccc(O)c(O)c1)c1nc(-c2cccc([N+](=O)[O-])c2)cs1 returned mHTT-CaM PPI inh 66 and Pf apPOL inh inactive.
Cc1cccc(-n2ccnc2SCC(=O)Nc2ccc(F)cc2F)c1C was read as mHTT-CaM PPI inh inactive and Pf apPOL inh inactive.
Screening O=c1oc(-c2ccc(Br)cc2)nc2ccc(Br)cc12 returned mHTT-CaM PPI inh inactive and Pf apPOL inh inactive.
O=C1CC(c2ccccc2)c2c(n[nH]c2-c2ccc(Cl)cc2)N1 (stereo unspecified) was read as mHTT-CaM PPI inh inactive and Pf apPOL inh inactive.
`O=C(Nc1cccc(-c2ccc(N3CCOCC3)nn2)c1)c1cccc(-n2cnnn2)c1` gave mHTT-CaM PPI inh inactive and Pf apPOL inh inactive.
For Cc1cccc(C(=O)Nc2c(C)nc3sccn3c2=O)c1 the results were mHTT-CaM PPI inh inactive and Pf apPOL inh inactive.
`COc1ccc(CC2(CC(=O)c3ccccc3)C(=O)c3ccccc3C2=O)cc1` gave mHTT-CaM PPI inh inactive and Pf apPOL inh inactive.
Cc1[nH]c2ccccc2c1C(Nc1cccc(C(F)(F)F)c1)c1cccnc1 (stereo unspecified) was read as mHTT-CaM PPI inh inactive and Pf apPOL inh inactive.
O=C(Nc1cccc(C(F)(F)F)c1)N1CCC(N2CCN(Cc3ccccc3)C2=O)CC1 was read as mHTT-CaM PPI inh inactive and Pf apPOL inh inactive.
Screening CCN(CC)c1ccc(NC(=O)c2ccc(OC)cc2OC)cc1 returned mHTT-CaM PPI inh 67 and Pf apPOL inh inactive.
Screening Cc1cc(C(F)(F)F)nn1CC(=O)N1CCCC1c1cc(C(C)C)no1 (stereo unspecified) returned mHTT-CaM PPI inh inactive and Pf apPOL inh inactive.
For Cc1cccc(CN2CCN(C3CCN(C(=O)Nc4ccc(F)cc4)CC3)C2=O)c1 the results were mHTT-CaM PPI inh inactive and Pf apPOL inh inactive.
